From PubChem BioAssay AID1159580 (chemical genetic matrix, 2015)
The whole screen tested about 5,500 compounds, of which about 2,000 (36%) were called active. Another 18% or so got no clear call; they are omitted. No stated cut-off is given here; in the data, active means normalized growth mostly below about 0.91 (no sharp cut-off); inconclusive means no clear call, values can overlap the other calls; inactive means mostly above about 0.92. The list shows a part of the results.

Test: chemical genetic growth profiling, strain panel (AID 1159580);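 further: tested at 20 µM; growth read once vehicle control cultures reached saturation at 30 °C; 1 = growth at the plate median or of vehicle wells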
Conditions: growth OD

Measured: normalized growth

COc1ccc(C(Cl)=C(c2ccc(OC)cc2)c2ccc(OC)cc2)cc1
inactive: S. cerevisiae deletion strains, locus YKL009W, strain mrt4, stronger effect = lower value 1.02 | S. cerevisiae deletion strains, locus YKL068W, stronger effect = lower value 1.02 | S. cerevisiae deletion strains, locus YKL085W, strain MDH1 (second series), stronger effect = lower value 0.98 | S. cerevisiae deletion strains, locus YKL085W, strain MDH1, stronger effect = lower value 0.98 | S. cerevisiae deletion strains, locus YKL160W, strain elf1, stronger effect = lower value 0.993 | S. cerevisiae deletion strains, locus YKL190W, strain CNB1, stronger effect = lower value 1.01 | S. cerevisiae deletion strains, locus YKR001C, strain vps1, stronger effect = lower value 1.01 | S. cerevisiae deletion strains, locus YKR026C, strain gcn3, stronger effect = lower value 1.01 | S. cerevisiae deletion strains, locus YKR091W, strain srl3, stronger effect = lower value 1.04 | S. cerevisiae deletion strains, locus YLL001W, strain dnm1, stronger effect = lower value 1.01 | S. cerevisiae deletion strains, locus YLL026W, stronger effect = lower value 1 | S. cerevisiae deletion strains, locus YLL041C, strain sdh2, stronger effect = lower value 1.02 | S. cerevisiae deletion strains, locus YLR027C, strain aat2, stronger effect = lower value 1.04 | S. cerevisiae deletion strains, locus YLR039C, strain RIC1, stronger effect = lower value 1.01 | S. cerevisiae deletion strains, locus YLR058C, strain SHM2, stronger effect = lower value 1.02 | S. cerevisiae deletion strains, locus YLR102C, strain apc9, stronger effect = lower value 1.02 | S. cerevisiae deletion strains, locus YLR113W, strain HOG1, stronger effect = lower value 0.97 | S. cerevisiae deletion strains, locus YLR221C, strain rsa3, stronger effect = lower value 0.995 | S. cerevisiae deletion strains, locus YLR258W, strain gsy2, stronger effect = lower value 1.02 | S. cerevisiae deletion strains, locus YLR262C, strain YPT6 (second series), stronger effect = lower value 1.07 | S. cerevisiae deletion strains, locus YLR262C, strain YPT6, stronger effect = lower value 1.02 | S. cerevisiae deletion strains, locus YLR268W, strain sec22, stronger effect = lower value 1.01 | S. cerevisiae deletion strains, locus YLR320W, strain mms22, stronger effect = lower value 1.01 | S. cerevisiae deletion strains, locus YLR330W, strain CHS5, stronger effect = lower value 1.01 | S. cerevisiae deletion strains, locus YLR342W, strain FKS1 (second series), stronger effect = lower value 0.988 | S. cerevisiae deletion strains, locus YLR342W, strain FKS1, stronger effect = lower value 1.01 | S. cerevisiae deletion strains, locus YLR357W, strain rsc2, stronger effect = lower value 1.04 | S. cerevisiae deletion strains, locus YLR370C, strain arc18, stronger effect = lower value 0.972 | S. cerevisiae deletion strains, locus YLR371W, strain rom2, stronger effect = lower value 1.03 | S. cerevisiae deletion strains, locus YLR384C, strain iki3, stronger effect = lower value 1.01 | S. cerevisiae deletion strains, locus YLR418C, strain cdc73, stronger effect = lower value 1.06 | S. cerevisiae deletion strains, locus YML016C, strain PPZ1, stronger effect = lower value 1.02 | S. cerevisiae deletion strains, locus YML032C, strain rad52, stronger effect = lower value 1 | S. cerevisiae deletion strains, locus YML120C, strain ndi1, stronger effect = lower value 0.982 | S. cerevisiae deletion strains, locus YML124C, strain tub3, stronger effect = lower value 1.03 | S. cerevisiae deletion strains, locus YMR058W, strain fet3, stronger effect = lower value 1.05 | S. cerevisiae deletion strains, locus YMR078C, strain ctf18, stronger effect = lower value 1.03 | S. cerevisiae deletion strains, locus YMR125W, strain sto1, stronger effect = lower value 1.01 | S. cerevisiae deletion strains, locus YMR129W, stronger effect = lower value 0.998 | S. cerevisiae deletion strains, locus YMR205C, strain PFK2, stronger effect = lower value 1.03 | S. cerevisiae deletion strains, locus YMR223W, strain ubp8, stronger effect = lower value 1.02 | S. cerevisiae deletion strains, locus YMR231W, strain pep5, stronger effect = lower value 1.02 | S. cerevisiae deletion strains, locus YMR263W, strain SAP30, stronger effect = lower value 1.04 | S. cerevisiae deletion strains, locus YMR307W, strain GAS1, stronger effect = lower value 1 | S. cerevisiae deletion strains, locus YNL067W, strain RPL9B, stronger effect = lower value 1.03 | S. cerevisiae deletion strains, locus YNL071W, strain lat1, stronger effect = lower value 1.03 | S. cerevisiae deletion strains, locus YNL128W, strain TEP1, stronger effect = lower value 1.03 | S. cerevisiae deletion strains, locus YNL183C, strain NPR1, stronger effect = lower value 0.905 | S. cerevisiae deletion strains, locus YNL209W, strain ssb2, stronger effect = lower value 1 | S. cerevisiae deletion strains, locus YNL233W, strain BNI4, stronger effect = lower value 1.02 | S. cerevisiae deletion strains, locus YNL248C, strain rpa49, stronger effect = lower value 0.962 | S. cerevisiae deletion strains, locus YNL250W, strain rad50, stronger effect = lower value 1.05 | S. cerevisiae deletion strains, locus YNL271C, strain bni1, stronger effect = lower value 1.01 | S. cerevisiae deletion strains, locus YNL298W, strain CLA4, stronger effect = lower value 1.01 | S. cerevisiae deletion strains, locus YNL307C, strain MCK1, stronger effect = lower value 1.02 | S. cerevisiae deletion strains, locus YNL322C, strain KRE1 (second series), stronger effect = lower value 1.03 | S. cerevisiae deletion strains, locus YNR049C, strain mso1, stronger effect = lower value 0.977 | S. cerevisiae deletion strains, locus YNR052C, strain pop2, stronger effect = lower value 1.02 | S. cerevisiae deletion strains, locus YOL006C, strain TOP1, stronger effect = lower value 1.12 | S. cerevisiae deletion strains, locus YOL012C, strain htz1 1.9 | S. cerevisiae deletion strains, locus YOL147C, strain pex11, stronger effect = lower value 1.02 | S. cerevisiae deletion strains, locus YOR001W, strain rrp6, stronger effect = lower value 1.04 | S. cerevisiae deletion strains, locus YOR061W, strain CKA2, stronger effect = lower value 1.01 | S. cerevisiae deletion strains, locus YOR069W, strain VPS5, stronger effect = lower value 1.02 | S. cerevisiae deletion strains, locus YOR070C, strain gyp1, stronger effect = lower value 1.02 | S. cerevisiae deletion strains, locus YOR080W, strain dia2, stronger effect = lower value 0.995 | S. cerevisiae deletion strains, locus YOR083W, strain WHI5, stronger effect = lower value 1.02 | S. cerevisiae deletion strains, locus YOR106W, strain vam3, stronger effect = lower value 1.07 | S. cerevisiae deletion strains, locus YOR136W, strain idh2, stronger effect = lower value 1.01 | S. cerevisiae deletion strains, locus YOR144C, strain elg1, stronger effect = lower value 1.01 | S. cerevisiae deletion strains, locus YOR184W, strain ser1, stronger effect = lower value 1 | S. cerevisiae deletion strains, locus YOR231W, strain MKK1, stronger effect = lower value 0.981 | S. cerevisiae deletion strains, locus YOR265W, strain rbl2, stronger effect = lower value 0.996 | S. cerevisiae deletion strains, locus YOR270C, strain vph1, stronger effect = lower value 1.09 | S. cerevisiae deletion strains, locus YOR290C, strain snf2, stronger effect = lower value 1 | S. cerevisiae deletion strains, locus YOR316C, strain cot1, stronger effect = lower value 1.02 | S. cerevisiae deletion strains, locus YPL051W, strain arl3, stronger effect = lower value 0.99 | S. cerevisiae deletion strains, locus YPL055C, strain LGE1, stronger effect = lower value 1.01 | S. cerevisiae deletion strains, locus YPL078C, strain atp4, stronger effect = lower value 1.04 | S. cerevisiae deletion strains, locus YPL106C, strain sse1, stronger effect = lower value 1.01 | S. cerevisiae deletion strains, locus YPL240C, strain hsp82, stronger effect = lower value 0.989 | S. cerevisiae deletion strains, locus YPL241C, strain CIN2, stronger effect = lower value 1.01 | S. cerevisiae deletion strains, locus YPL256C, strain CLN2, stronger effect = lower value 0.964 | S. cerevisiae deletion strains, locus YPR119W, strain clb2, stronger effect = lower value 1.02 | S. cerevisiae deletion strains, locus YPR141C, strain kar3, stronger effect = lower value 1.02 | S. cerevisiae deletion strains, locus YPR163C, strain tif3, stronger effect = lower value 1.03 | S. cerevisiae deletion strains, locus YPR167C, strain met16, stronger effect = lower value 1.02 | S. cerevisiae deletion strains, strain wtn01, stronger effect = lower value 1.02 | S. cerevisiae strains, strain wild type, stronger effect = lower value 1.02
